Screening data from PubChem BioAssay.
Compounds with a hit are over-represented: about 4.7% of the library has one in this group of screens.
TRHR enhancer: allosterically enhances the human TRH receptor. P34981. TRHR cells, fluo-8 calcium fluorescence, EC20 TRH enhancement. enhancement, % at 2 µM. 0.66% of 360,000 active. AID 493056; in the data active = enhancement above about 30%; note: 0% is about no effect
Target sequence (P34981 whole entry, looked up): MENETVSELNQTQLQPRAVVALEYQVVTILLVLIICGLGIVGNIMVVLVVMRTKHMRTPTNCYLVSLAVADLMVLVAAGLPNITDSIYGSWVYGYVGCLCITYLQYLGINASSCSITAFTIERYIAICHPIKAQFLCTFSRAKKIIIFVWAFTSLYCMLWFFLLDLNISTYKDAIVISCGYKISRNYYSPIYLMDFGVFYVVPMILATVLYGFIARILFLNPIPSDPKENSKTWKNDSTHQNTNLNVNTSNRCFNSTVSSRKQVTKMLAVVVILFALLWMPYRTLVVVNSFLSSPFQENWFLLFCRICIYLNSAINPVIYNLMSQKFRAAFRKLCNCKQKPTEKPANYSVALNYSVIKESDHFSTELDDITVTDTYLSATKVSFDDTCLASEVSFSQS
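TRHR-expressing cells loaded with fluo-8 calcium dye were read kinetically (ex 480/em 530) during compound addition, then stimulated with an EC20 of TRH (10 nM final). Enhancement of the Gq-mediated intracellular calcium response was scored.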
D1 ag: activates the human D1 dopamine receptor. AID 504660. 1% of 360,000 active. activation, % at 2 µM. HEK293 T-REx D1 cells, calcium flux, agonist mode; note: 0% is about no effect
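Agonism was scored from calcium flux recorded over 180 s (1 read/s) after pintool compound addition, following a 10-cycle baseline. Cells were inducible force-coupled HEK293 TREx D1, plated overnight at 30 C and loaded with no-wash calcium dye.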
TRHR ag: agonists of human TRH receptor | TRHR cells, calcium flux fluo-8, FDSS agonist mode | activation, % at 2 µM | 0.18% of 360,000 active | AID 493084; note: 0% is about no effect
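In this calcium-flux screen, cells bearing human TRHR are dye-loaded with fluo-8, baselined for 10 cycles, then exposed to library compounds; positive kinetic calcium responses during the agonist phase mark hits, with TRH as control.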
D1 PAM: potentiators of human D1 dopamine receptor; HEK293 TREx D1 cells, calcium flux, dopamine EC20 potentiation; P21728; potentiation, % at 10 µM; 0.036% of 360,000 active; in the data active = potentiation above about 30%; note: 0% is about no effect
D1 antagonist: antagonists of human D1 dopamine receptor. HEK293 TREx D1 cells, calcium flux, dopamine EC80; hits give low values. 3.2% of 360,000 active. activity change, negative = inhibition, % at 10 µM. P21728; in the data active = activity change below about -30%; note: % is set by controls: 0 for no effect and ±100 for the full control effect
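HEK293 T-REx cells expressing inducible, force-coupled D1 receptor; no-wash Ca dye, 30–90 min RT. Cmpd → 180 s read at 1 Hz → EC80 DA → 180 s read.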
Numbers without * were called inactive; / = no result given; ! = repeats disagree. Cut-off read from the data, not from the text of the source, unless noted: active = activation above about 30%; inactive = the rest.

SMILES | TRHR enhancer | D1 ag | TRHR ag | D1 PAM | D1 antagonist
COC(=O)c1cc(S(=O)(=O)NCC2CCN(Cc3cccc(F)c3)CC2)cn1C | -3 | 9 | 0 | -7 | -39*!
Cc1ccccc1Cn1c(=O)n(-c2ccc(Cl)cc2)c(=O)c2c3c(sc21)CCCC3 | 7 | 0 | 0 | 2 | 10
O=C(COCc1cc(-c2cccs2)on1)NCc1ccccc1Cl | 29 | 0 | -1 | 0 | 1
Clc1nc(-c2n[nH]nc2Cl)n[nH]1 | 0 | 0 | 0 | -6 | -31*
O=C(Nc1sc2c(c1C(=O)NCc1cccnc1)CCCC2)c1ccco1 | 3 | 2 | 0 | 4 | -32*
CC(=O)N(C)c1ccc(NC(=O)COc2ccc(Br)cc2C)cc1 | 0 | 17 | 0 | -8 | -55*
Cc1nc2ccc(S(=O)(=O)NC(C(=O)N3CCn4c3nc3ccccc34)C(C)C)cc2s1 (stereo not given) | -12 | 1 | 1 | -6 | -55*
COc1cccc(CNC(=O)Cc2c(C)c3c(cc(C)c4c(C)coc43)oc2=O)c1 | -2 | 0 | 1 | 2 | -5
COc1cc(/C=C/c2nc3cc(Cl)ccc3c(=O)n2-c2ccc(C)cc2C)cc(OC)c1OC | -3 | -1 | 0 | -1 | -44*
COC(=O)c1ccc2c(=O)n(Cc3ccc(C(=O)NCCCN4CCC(C)CC4)cc3)c(=S)[nH]c2c1 | 3 | 0 | 0 | -11 | -42*
COC(=O)c1c(C(=O)OC)c(C)n(Cc2ccco2)c1C | 13 | 1 | 0 | -5 | -68*
COc1ccc(N2CCN(CCNC(=O)Nc3ccc(Cl)cc3)CC2)cc1 | 3 | 38* | -2 | -2 | -3
CC1CN(C(=O)N2c3ccccc3Sc3ccccc32)CC(C)O1 (stereo not given) | 2 | 2 | 1 | -14 | -33*
CCOc1ccc(NC(=O)c2ccc3c(=O)n4nc(Nc5ccccc5C)sc4nc3c2)cc1 | 2 | 2 | 1 | 0 | -7
CC1CCN(C(=O)CSc2c(C(C)C)cnc3c2c(=O)n(C)c(=O)n3C)CC1 | 8 | -1 | 0 | -3 | 1
CCOC(=O)c1c(NC(C)=O)c2c3c(sc2n1Cc1nc(-c2ccccc2OCC)oc1C)CCCC3 | -19 | 0 | 0 | -7 | 5
CCC(O)CNc1nc(-n2nc(C)cc2C)nc2sc3c(c12)CCCC3 (stereo not given) | 4 | 1 | 0 | -8 | 3
Cc1ccc(C)c(NC(=O)Cn2c(=O)n(CCC(C)C)c(=O)c3cccnc32)c1 | 2 | 0 | 0 | -7 | -43*
Cc1cc(C(=O)NCc2cc(C)n(C)n2)sc1-c1ccccc1 | -1 | 6 | -1 | -8 | -34*
CCN(CC)S(=O)(=O)c1cc(C(=O)Nc2ccncc2)ccc1Cl | -1 | 20 | 2 | -7 | -31*
NC(=S)Nc1cccc2cn[nH]c12 | -4 | 4 | 0 | 2 | 6
N=C1C(c2nc3ccccc3[nH]2)=C(O)CN1c1ccc(F)cc1 | 14 | 2 | -1 | -17 | -30*
CCOc1cc(Br)cc(/C=N/NC(=O)c2cccnc2)c1O | 2 | 10 | 4 | 5 | 0
CCOC(=O)c1ccc(NC(=S)N2CCSC2c2ccc(Cl)cc2)cc1 (stereo not given) | 0 | 31* | 5 | -8 | -12
CCOC(=O)c1c(C)[nH]c(CCC(=O)Nc2c(C)cccc2CC)c1C | -3 | 1 | 0 | -5 | 8
SMILES | TRHR enhancer | D1 ag | TRHR ag | D1 PAM | D1 antagonist
COc1ccc(NC(=O)CN2CCN(C(=O)c3ccco3)CC2)c(OC)c1 | 9 | 4 | 0 | -3 | 3
CCOC(=O)c1ccc(OC(=O)c2cn(-c3ccc(C)cc3)c(=O)c3ccccc23)cc1 | -14 | 2 | 1 | 6 | 18
Cc1ccc(OCCSc2nc(-c3ccccc3C)nc3cc(=O)[nH]n23)cc1Cl | 3 | 26 | -1 | -6 | -62*
CCOC(=O)c1cccc(N/C=C/C(=O)c2ccc(OC)c(OC)c2)c1 | 7 | 2 | -2 | -7 | 2
COc1cc2[nH]c(=O)n(Cc3ccc(C(=O)NCc4ccccc4)cc3)c(=O)c2cc1OC | 3 | 1 | 0 | 3 | 47
CCCCN(CC)CCNC(=O)c1c(C)oc2ncnc(N3CCOCC3)c12 | -12 | 2 | 1 | -6 | 4
O=C(NCC(c1ccco1)N1CCCCC1)c1ccc(OCc2ccccc2)cc1 (stereo not given) | 3 | 4 | -1 | -5 | -27
COc1ccc(NC(=O)C2(c3ccc(NC(=O)c4ccc(OC)cc4)cc3)CCCC2)cc1 | 1 | 1 | 0 | 3 | 9
CCN(C(=O)COC(=O)c1c(C)noc1C)C1CCS(=O)(=O)C1 (stereo not given) | -1 | 3 | 1 | 4 | -9
CC(C)(C)c1ccc(OCCCN2CCCC2)cc1 | 38* | 15 | 0 | -5 | -11
O=C(Nc1ccc(Cl)cc1)c1ccc2c(=O)n3c(nc2c1)CCCCC3 | -8 | 12 | -1 | -16 | -59*
CCCC(C(=O)Nc1ccncc1)c1ccccc1 (stereo not given) | -11 | 9 | 1 | -6 | -40*
O=C(Cc1ccccc1)Nc1sc2c(c1C(=O)Nc1cccc(Cl)c1)CCCC2 | 4 | 7 | 2 | -4 | 22
COc1ccccc1CCN=C(N)NS(=O)(=O)c1ccc(F)cc1 | -5 | 1 | -2 | -1 | -5
O=C(Nc1nnc(S(=O)(=O)N2CCCc3ccccc32)s1)c1ccccc1Br | -5 | -1 | 0 | -2 | 14
Cc1cccc(N2CCN(C(=O)CCS(=O)(=O)c3ccc4c(c3)CC(=O)N4C)CC2C)c1 (stereo not given) | 0 | 1 | 0 | -5 | -1
Cc1ccc(NC(=O)CSc2nccn2Cc2ccco2)cc1 | -2 | 7 | 3 | 5 | 2
COc1ccc(NS(=O)(=O)c2ccc3c(c2)NC(=O)CCS3)c(OC)c1 | 13 | 10 | 0 | -5 | -22
CCC(CO)Nc1ncnc2onc(-c3ccc(F)cc3)c12 (stereo not given) | 40* | 1 | 0 | -2 | 5
CCCCCc1cc(O)c2c(C)cc(=O)oc2c1 | -14 | 108* | 6 | -18 | -10
CC(=O)c1cc(C(=O)N2CCCC(C(=O)c3ccc(Cl)cc3)C2)cs1 (stereo not given) | -3 | 5 | 0 | 2 | -33*
